Hits are enriched below; roughly 5.2% of the tested compounds scored in any of these assays.
IDH1 R132H inh: blocks human mutant IDH1 R132H enzyme. IDH1-R132H enzyme, NADPH consumption, diaphorase/resazurin fluorescence. actives 0.093% (n = 390,000). Potency, µM (doses to about 76.6 µM), inactives show at the top dose activity change, negative = inhibition, most hits filed as inhibitors. O75874; also: nearly all actives have a fitted effect of over 65% in size
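IDH1-R132H (0.5 ug/mL dispensed) in pH 7.5 Tris buffer was preincubated 30 min with compound, then given a substrate mix of 0.016 mM NADPH and 2 mM alpha-KG for 80 min at room temperature; remaining NADPH was read by diaphorase/resazurin fluorescence.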
PLK1 PBD block: inhibitors of human PLK1 polo-box domain binding; Potency, µM, for inactives: max response, negative = inhibition, actives largely listed as inhibitors; Plk1 PBD binding of FITC phosphopeptide, fluorescence polarization; actives 2.8% (n = 360,000); P53350; also: series mostly up to about 57 µM; nearly all actives have a fitted effect of over 65% in size
VDR inh: blocks the human vitamin D receptor | P11473 | VDR-SRC2-3 peptide fluorescence polarization, 2 h | Potency, µM, for inactives: max response, negative = inhibition, usual class: inhibitors | actives 0.93% (n = 400,000)
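Fluorescence polarization assay measuring small-molecule disruption of VDR binding to the coregulator peptide SRC2-3. Compounds were pin-transferred (23 nl) into the reagent mix and incubated 2 h at room temperature before reading.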
TrxR1 substrate: substrates of rat thioredoxin reductase 1; purified TrxR1 substrate turnover, NADPH consumption readout; Potency, µM (titrated, usually from 114 µM), inactives show at the top dose activity change, negative = substrate turnover; actives 0.01% (n = 390,000); also: nearly all actives have a fitted effect of over 50% in size
Target sequence (O89049 whole entry, looked up): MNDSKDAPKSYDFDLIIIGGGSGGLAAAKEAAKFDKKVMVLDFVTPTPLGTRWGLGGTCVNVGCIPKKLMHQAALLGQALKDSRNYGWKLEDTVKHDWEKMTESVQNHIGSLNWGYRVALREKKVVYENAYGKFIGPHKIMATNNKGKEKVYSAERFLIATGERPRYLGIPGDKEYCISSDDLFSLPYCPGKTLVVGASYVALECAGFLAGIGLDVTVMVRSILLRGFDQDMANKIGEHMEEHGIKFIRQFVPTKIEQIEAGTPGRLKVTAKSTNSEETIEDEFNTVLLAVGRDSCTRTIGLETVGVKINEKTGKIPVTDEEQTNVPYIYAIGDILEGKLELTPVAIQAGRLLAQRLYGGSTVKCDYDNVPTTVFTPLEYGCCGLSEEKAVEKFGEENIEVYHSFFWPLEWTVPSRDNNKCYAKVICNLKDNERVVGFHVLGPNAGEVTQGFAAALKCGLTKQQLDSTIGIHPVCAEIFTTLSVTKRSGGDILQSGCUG
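Rat TrxR1, dispensed at 90 nM, was prereduced with 400 uM NADPH (final) for 5 min at ~22 deg C, then incubated with compound 15 min before 400 uM selenite. A first-read NADPH fluorescence drop versus no-compound background flagged substrates.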
TrxR1 inh: inhibitors of rat thioredoxin reductase 1 | O89049 | recombinant rTrxR1, NADPH fluorescence consumption, selenite substrate | Potency, µM (doses to about 114 µM), without a hit: top-dose activity change, negative = inhibition, hits mostly inhibitors | actives 1% (n = 390,000) | AID 588453; also: nearly all actives have a fitted effect of over 65% in size
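Rat TrxR1 (90 nM in the dispensed reagent) was pre-reduced with 400 uM NADPH for 5 min at room temperature, then incubated with compound for 15 min. After 400 uM selenite was added, NADPH fluorescence (Ex 340/Em 450 nm) was followed for 8 min.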
Sfp inh: blocks B. subtilis Sfp PPTase activity. Q9F4F7. Biochemical Sfp PPTase activity, qHTS. Potency, µM, for inactives: largest response in the series, negative = inhibition, most hits filed as inhibitors. actives 3.5% (n = 310,000). AID 1490;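 also: the enzyme is Sfp with the accession as filed and its product quenches rhodamine fluorescence; 0% = enzyme reaction without inhibitor and -100% = no enzyme wells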
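Sfp 15 nM + cpd, 15 min RT; start w/ rhodamine-CoA 5 uM, BHQ-2-YbbR 12.5 uM (final); 50 mM Hepes pH 7.6, 10 mM MgCl2, 0.01% NP-40, 0.01% BSA; read 525/598 nm at 0 and 30 min.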
An asterisk follows results filed as active; u = inconclusive; x = no result given; ! = not active in a repeat; [ ] = dose if it differs, or a comment. Calls follow the shape of the dose curve; as a rule, active = well fitted curve in the direction sought with a large enough effect; inconclusive = small, poorly fitted or top-dose-only effect, or another doubt; inactive = no such curve, though single readings can be large; an effect the other way counts as inactive or inconclusive. Unless noted, % is scaled to controls: 0 for no effect and ±100 for the full control effect; potency is read from the fitted curve at half-maximal effect.

SMILES	IDH1 R132H inh	PLK1 PBD block	VDR inh	TrxR1 substrate	TrxR1 inh	Sfp inh
c1ccc(-c2csc3ncnc(Sc4nnnn4-c4ccccc4)c23)cc1	x	x	x	21%	7%	x
Cc1ccc(NCc2cccn2-c2nnc(N3CCC(C(=O)NCc4ccccc4C)CC3)s2)cc1	x	x	-12%	4%	u	x
COc1ccc(NC(=O)Cn2ncc3c2-c2ccccc2OC3)cc1Cl	-1%	x	10%	6%	17%	x
COc1cccc(N2CCN(c3nc(-c4ccccc4C)cc(=O)[nH]3)CC2)c1	-6%	-9%	20%	-11%	-11%	-4%
Oc1ccc(NCc2ccc(OCc3ccccc3)cc2)cc1	6%	-9%	89µM*	-10%	28µM*!	56µM*
COc1cc(/C=N\Nc2cc(=O)n(C)c(=O)n2C)ccc1O	7%	-2%	-11%	-10%[57.1 µM]	-3%[57.1 µM]	-6%
O=C(NCCCN1CCCC1)c1ccc2c(c1)N(Cc1cccc(Cl)c1)C(=O)c1ccccc1S2(=O)=O	-6%	1%	x	x	x	x
C[C@H](NC(=O)[C@@H]1CCCN1C(=O)[C@@H]1CCCN1)c1ccccc1	x	-8%	x	x	x	x
C#CCOCCOCCOCCNc1nc(N2CCN(C(=O)[C@H](CCCCN)n3cc(C(N)CC(C)C)nn3)CC2)nc(N2CCN(C(=O)[C@H](CCC(=O)O)n3cc(C(N)[C@H](C)CC)nn3)CC2)n1 (stereo partly drawn)	15%	-10%	-17%	10%	18µM*	5%
C1CSC2(N1)C1CC3CC(C1)CC2C3 (stereo not drawn)	1%	-4%	-9%	11%[57.1 µM]	39%[57.1 µM]	35µM*
COc1cc(/C=C2/C(=O)N(c3ccc(Br)cc3)N=C2C)cc(OC)c1OC	26%	1.3µM*	u	-3%	-31%	u
COc1ccccc1C(=O)N/C(=C\c1ccc(Br)cc1)C(=O)NCC(=O)O	8%	-10%	-14%	11%[57.1 µM]	1%[57.1 µM]	11%
O=C(NCCC(=O)N(Cc1ccco1)Cc1cccs1)c1ccccc1Cl	10%	-7%	-4%	-2%	-8%	x
O=C(c1ccccc1)C(CN1CCCCC1)c1ccccc1 (stereo not drawn)	0%	u	25µM*	4%	25µM*	x
O=C1N(O)C2(C=CCCC2)/C(=N\O)C12CCCCC2 (stereo not drawn)	9%	30µM*	-13%	3%	12%	10%
Cc1cc(C(=O)CN2C(=O)NC3(CCCCC3)C2=O)c(C)n1-c1ccc2c(c1)OCO2	7%	24µM*	u	-8%[57.1 µM]	-10%[57.1 µM]	-25%
COc1ccc2[nH]c(=O)c(CN(C(=O)c3cccnc3)c3cccc(C)c3)cc2c1	1%	24µM*	u	14%	-2%	19%
COc1ccc(-c2csc(NC(=S)NC(=O)c3cccs3)n2)cc1OC	11%	-27%	-5%	-2%[57.1 µM]	-3%[57.1 µM]	32µM*
Brc1ccc(-c2nnc(-c3ccccc3Br)o2)cc1	5%	-8%	3%	11%[57.1 µM]	15%[57.1 µM]	50µM*
CCOC(=O)/C=C/C(=O)OCC(=O)Nc1ccc(C)cc1	2%	u	u	14%	40µM*	6%
COc1ccc(C2NC(=S)N(c3ccccc3)C(C)=C2C(=O)Nc2ccccc2)cc1 (stereo not drawn)	3%	-7%	11%	-4%	2%	89µM*
COC(=O)N1C(=O)[C@](c2ccc(Cl)cc2)(C(C)C)N1C(=O)OC	12%	24µM*	u	4%	7.9µM*	-4%
Cc1ccc(N(Cc2cc3ccc(C)cc3[nH]c2=O)C(=O)c2ccco2)cc1	3%	27µM*	u	1%	u	22µM*
COc1ccc(C(=O)N/C(=C\c2ccc(Cl)cc2)C(=O)NCc2ccncc2)cc1	-2%	-1%	x	x	x	x
CC(C)C[C@H](NC(=O)[C@H](Cc1ccccc1)NC(=O)[C@H](Cc1ccccc1)NC(=O)[C@@H](N)CO)C(=O)N[C@@H](CCCN=C(N)N)C(=O)N[C@@H](CC(N)=O)C(=O)O	x	x	-6%	x	x	-2%
SMILES	IDH1 R132H inh	PLK1 PBD block	VDR inh	TrxR1 substrate	TrxR1 inh	Sfp inh
COc1ccc(/[N+]([O-])=C/c2ccco2)cc1	16%	u	u	-7%	56µM*	x
CCc1ccc(NC(=O)CCNC(=O)Cn2cnc3ccccc3c2=O)cc1	8%	30µM*	u	7%[57.1 µM]	15%[57.1 µM]	16%
CCCCn1c(NC(=O)c2ccco2)c(S(=O)(=O)c2ccc(C)cc2)c2nc3ccccc3nc21	-3%	u	u	16%[57.1 µM]	-8%[57.1 µM]	u
O=C(O)CCc1ccc(-c2cccs2)n1NC(=O)c1ccc(Cl)cc1	-5%	-16%	6%	-1%	-21%	25µM*
O=C(NCCN1C(=O)S/C(=C/c2cccnc2)C1=O)c1cccs1	2%	-9%	-5%	3%	5%	x
Cc1cccc(OCC(O)CN2C(C)(C)CC(O)CC2(C)C)c1 (stereo not drawn)	10%	9.5µM*	-8%	7%[57.1 µM]	-6%	1%
CCOc1ccc(CCNC(=O)c2nc(-c3cccc(F)c3)n3c2CCCCC3)cc1OCC	-6%	x	-4%	-2%	-5%	x
CCCNC(=O)c1nnsc1S(=O)(=O)c1ccc(Cl)cc1	-1%	u	u	3%[57.1 µM]	u	13µM*
CCOCc1[nH]c(=S)[nH]c(=O)c1Cc1ccc(OCC)cc1	0%	27µM*	-16%	-20%[57.1 µM]	25%[57.1 µM]	u
Cc1cc(N/N=C/c2ccncc2)nc2ccccc12	0%	u	2%	-5%	1%	-19%
COCCn1c(C)cc(C2=NNC(=Nc3ccc(Cl)cc3Cl)SC2)c1C	-1%	-10%	2%	16%[57.1 µM]	-2%	56µM*
COc1ccccc1NC(CC(=O)c1ccccc1)C(=O)OCC(=O)c1ccc(Br)cc1 (stereo not drawn)	1%	-7%	-25%	-6%	71µM*	4%
c1ccc(-c2ccccc2OCCOCCN2CCNCC2)cc1	11%	-13%	-11%	13%	16%[57.1 µM]	20µM*
CN1c2ccccc2C(C)(C)C12CC(CCl)=NO2 (stereo not drawn)	4%	-5%	-3%	-2%[57.1 µM]	25µM*	-8%
CCc1cccc(NC(=O)Cn2nc(C)c3sc4ccccc4c3c2=O)c1	-4%	x	2%	12%	18%	x
CCOC(=O)c1sc(=S)n(-c2ccccc2)c1N	-3%	-17%	-7%	-6%	2%	u
CCc1ccc(NC(=O)Cn2nnc(C(=O)Nc3cc(C)ccc3OC)c2N)cc1	-17%	x	4%	11%	33%	x
CCN1CCN(C(c2cccc(OC)c2OC)c2nnnn2Cc2ccco2)CC1 (stereo not drawn)	-3%	27µM*	-6%	-4%	15%[57.1 µM]	13%
